# Shown are actives, neighbours in structure and some others; about 11% of the full set was active somewhere.
# AmpC inh detg: qHTS Inhibitors of AmpC Beta-Lactamase (assay with detergent) | P00811 | AmpC hydrolysis of nitrocefin, absorbance 480 nm, 0.01% Triton | Potency, µM (series often up to 114 µM), for inactives: at the highest dose activity change, negative = inhibition, most hits filed as inhibitors | hit rate 0.041% among 370,000;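 note: 0% = no-compound wells and -100% = no-enzyme wells; nearly all actives have a fitted effect of over 25% in size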
# Target sequence (P00811 whole entry, looked up): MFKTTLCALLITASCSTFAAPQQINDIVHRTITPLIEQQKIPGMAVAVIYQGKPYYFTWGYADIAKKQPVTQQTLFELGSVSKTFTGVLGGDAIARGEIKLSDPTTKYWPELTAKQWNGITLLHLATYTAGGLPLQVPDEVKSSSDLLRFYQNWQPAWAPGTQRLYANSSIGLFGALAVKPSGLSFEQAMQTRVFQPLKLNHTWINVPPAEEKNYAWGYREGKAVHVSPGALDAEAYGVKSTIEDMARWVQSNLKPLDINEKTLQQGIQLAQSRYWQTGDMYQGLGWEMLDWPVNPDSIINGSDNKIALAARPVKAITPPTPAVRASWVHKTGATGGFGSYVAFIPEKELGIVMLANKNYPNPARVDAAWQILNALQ
#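 AmpC (5.3 nM in the dispensed reagent) in 20 mM phosphate pH 7.0 with 0.01% (detergent screen) or 0.0001% Triton X-100 was preincubated with compounds for 15 min at room temperature. Nitrocefin was then added from an 800 uM solution, and hydrolysis was followed at 480 nm.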
# HCV inhibitor: qHTS Assay for Inhibitors of Hepatitis C Virus (HCV) | Huh7.5.1 HCVcc-Cre infection, luciferase reporter, 44 h | Potency, µM (highest dose often 41.8 µM), for inactives: at the top dose activity change, negative = inhibition, usual class: inhibitors | hit rate 3.4% among 340,000 | AID 651820, 2012
#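 Antiviral activity was scored by luciferase reporter output from cells infected with HCVcc-Cre (~0.5 moi) in presence of compound, 44 h infection period, cells seeded 1,000/well 4 h prior.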
# Pf growth 96h: Primary qHTS for delayed death inhibitors of the malarial parasite plastid, 96 hour incubation | AID 504834, 2011 | P. falciparum luciferase reporter growth, 96 h | Potency, µM (doses to about 28.7 µM), without a hit: at the highest dose activity change, negative = inhibition, actives largely listed as inhibitors | hit rate 6.9% among 320,000
#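 Two parasite generations (96 h, 37 C, 5% CO2) of compound exposure in infected erythrocytes (0.05% parasitemia, 2% hematocrit). Luciferase-reporter P. falciparum; decreased luminescence indicates inhibited growth, aimed at apicoplast-acting delayed death.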
# AMA1-RON2 inh: qHTS for Inhibitors of AMA1-RON; Towards Development of Antimalarial Drug Lead: Primary Screen. AlphaScreen AMA1-biotinylated RON2 peptide binding. Potency, µM (doses to about 58.2 µM), for the others: top-dose activity change, negative = inhibition, actives largely listed as inhibitors. hit rate 0.2% among 360,000. AID 720542, 2013;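 note: 0% = vehicle wells and -100% = peptide control; nearly all actives have a fitted effect of over 45% in size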
#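 AMA1 (3D7) with his tag at 25 nM final met compounds first, then biotinylated RON2 peptide at 25 nM; detection used donor plus acceptor beads, 10 µg/mL apiece, read by AlphaScreen after 30 min at room temperature.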
# Pf growth 48h: Primary qHTS for delayed death inhibitors of the malarial parasite plastid, 48 hour incubation; P. falciparum luciferase growth in erythrocytes, 48 h; Potency, µM (titrated, usually from 28.7 µM), without a hit: top-dose activity change, negative = inhibition, usual class: inhibitors; hit rate 5.9% among 310,000; AID 504832, 2011
#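 Luminescence readout; reporter = integrated firefly luciferase in P. falciparum. RBC culture at 2% hematocrit, 0.1% parasitemia final, 37 C/5% CO2; decreased signal taken as growth inhibition.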
# AmpC no deterg: qHTS Inhibitors of AmpC Beta-Lactamase (assay without detergent); AID 485341, 2010; AmpC nitrocefin hydrolysis, absorbance 480 nm, 0.0001% Triton; Potency, µM (series often up to 57.1 µM), for the others: top-dose activity change, negative = inhibition, hits mostly inhibitors; hit rate 0.52% among 330,000; P00811;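 note: plate controls were no compound for no effect and no enzyme for full effect; nearly all actives have a fitted effect of over 20% in size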
#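 AmpC (5.3 nM in the dispensed reagent) in 20 mM phosphate pH 7.0 with 0.01% (detergent screen) or 0.0001% Triton X-100 was preincubated with compounds for 15 min at room temperature. Nitrocefin was then added from an 800 uM solution, and hydrolysis was followed at 480 nm.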
# * marks the source's active call; other numbers are inactive results; ? = inconclusive; / = no result given; [ ] = another dose, or the depositor's remark. Calls come from the whole dose curve; as a rule, active = well fitted curve in the direction sought with a large enough effect; inconclusive = small, poorly fitted or top-dose-only effect, or another doubt; inactive = no such curve, though single readings can be large; an effect the other way counts as inactive or inconclusive. Unless noted, % is set by controls: 0 for no effect and ±100 for the full control effect; potency is the fitted concentration of half-maximal effect.
SMILES,AmpC inh detg,HCV inhibitor,Pf growth 96h,AMA1-RON2 inh,Pf growth 48h,AmpC no deterg
CCN1C(=O)C(Cc2nc3ccccc3c(=O)n2-c2cccc(C)c2)c2ccccc21 (centres undefined),-3%,/,/,/,/,/
CCCCCn1c(Sc2nc3ccccc3s2)nc2c1c(=O)[nH]c(=O)n2C,-11%,8.9µM*,-16%[5.75 µM],-5%,?,64%
CCOc1cccc(=NC2CCCCC2)c2c(C)n(C)c(C)c12,-3%,?,?,-13%,1.9µM*,4%
CCOCCCNC(=O)CCCOc1ccccc1,-6%,11%,4.7µM*,-9%,28%,-14%
COc1ccc(N2CCN(C(CNS(=O)(=O)c3ccc(OC)c(C)c3)c3ccco3)CC2)cc1 (centres undefined),-1%,/,/,/,/,/
Cc1ccc(N(CC(=O)Nc2ccc(Br)cc2)S(=O)(=O)c2cccs2)cc1,3%,/,/,/,/,/
CCCN1CC23C=CC(O2)C(C(=O)O)C3C1=O (centres undefined),?,17%,-16%,0%,10%,35µM*
Cc1cc(N2CCN(Cc3cn(C)nc3-c3cccc(Cl)c3)CC2)cc(C)n1,2%,7.1µM*,?,-5%,?,57%
CCCCn1c(=O)n(-c2ccc(Br)cc2F)c(=O)c2c3c(sc21)CN(C(C)=O)CC3,-5%,/,/,/,/,/
COc1ccc(-n2c(COc3ccccc3)nnc2SCc2ccc(C#N)cc2)cc1,?,-20%,?,-15%,12µM*,59%
O=C(Cn1c(=O)n(Cc2ccc3c(c2)OCO3)c(=O)c2ccccc21)Nc1cccc(Cl)c1,23%,/,/,/,/,/
CCN(CC)S(=O)(=O)c1cccc(NC(=O)C(=O)c2c(-c3ccccc3)cc3ccccn23)c1,-12%,?,7.4µM*,-19%,/,-45%
N#Cc1ccc(CSc2nnc(COc3ccccc3)n2-c2ccccc2)cc1,2%,?,?,-4%,/,6%
CC1=C(C(=O)OC(C)C)C(c2ccccc2)NC(=O)N1C (centres undefined),-10%,5%,9.3µM*,2%,-4%,3%
Cc1ccc(NC(=O)C2CCN(c3cc(C)nc4c(-c5ccc(Cl)cc5)c(C)nn34)CC2)c(C)c1,16%,/,/,/,/,/
CCOc1ccccc1OCCNC1CCCC1,-19%,-11%,-1%,-4%,-2%,-9%
NS(=O)(=O)c1ccc(CCNc2ncnc3sccc23)cc1,-6%,5.6µM*,/,-4%,6%,-35%
C[n+]1cccc(C2C(C#N)=C(N)Oc3c2ccc2ccccc32)c1 (centres undefined),-8%,4%,?,11%,0.29µM*,16%
COCCCNC(=S)N1CCN(c2ccc([N+](=O)[O-])cc2)CC1,2%,?,-26%,-11%,6.6µM*,-9%
COc1ccc(-n2ncc(C(=O)N3CCN(c4ncccn4)CC3)c2C2CCN(C(=O)OC(C)(C)C)CC2)cc1,1%,/,/,/,/,/
CC(=O)CN1C(=O)NC(c2ccccc2)(c2ccccc2)C1=O,-3%,18%,18%,-11%,19%,-13%
C/C(=N\N=C\c1ccc(N(C)C)cc1)c1cccc([N+](=O)[O-])c1,-16%,33%,?,?,67%,-20%
CC(C)c1ccc(/C=C/C(=O)NC(=S)NN2CCOCC2)cc1,-2%,4%,12µM*,102%,10%,69%
OC(CNCC1CCCO1)Cn1c2ccc(Cl)cc2c2cc(Cl)ccc21 (centres undefined),3%,?,29%,-12%,0.37µM*,151%
Cc1noc(Cn2c(=O)c3ccccc3n(CC(=O)Nc3cccc(Cl)c3C)c2=O)n1,1%,/,/,/,/,/
SMILES,AmpC inh detg,HCV inhibitor,Pf growth 96h,AMA1-RON2 inh,Pf growth 48h,AmpC no deterg
Cc1[nH]nc2c1C1(C(=O)N(Cc3ccc(Cl)cc3)c3ccccc31)C(C#N)=C(N)O2 (centres undefined),0%,-7%,34%,-12%,13µM*,-26%
COc1ccc(CN(C)CC(=O)Nc2ccccc2C(F)(F)F)c(OC)c1,-1%,33%,62%,-5%,10%,-7%
COc1ccc(CC(=O)NCC2CCCN(Cc3ccc(OC(F)(F)F)cc3)C2)cc1 (centres undefined),-6%,-26%,?,-5%,9.3µM*,108%
CCOc1ccc(OCC)c(NS(=O)(=O)c2c(C)[nH]c(=O)[nH]c2=O)c1,-6%,/,/,/,/,/
CC1CCCC(NC(=O)c2ccc3c(=O)n(CC4CCCO4)c(=O)[nH]c3c2)C1C (centres undefined),-9%,-13%,?,-14%,2.6µM*,-24%
COCCn1c(=NC(=O)c2ccc(S(=O)(=O)N3CCc4ccccc4C3)cc2)sc2cc(S(N)(=O)=O)ccc21,?,1%,7.4µM*,1%,?,-31%
COc1ccc(-c2csc(N(C)C(=O)c3ccco3)n2)cc1,?,5%,-6%,-14%,98%,-15%
Cc1ccc2c(c1)C(c1ccccc1)N(C(=O)COc1ccc(Cl)cc1Cl)CC(=O)N2 (centres undefined),9%,/,/,/,/,/
COCCn1nnnc1SCC(=O)Nc1ccc2c(c1)OCO2,-3%,17%,3%,0%,8%,-45%
COc1ccc(-c2cc(-c3cccs3)c(C#N)c(SCC(=O)NCc3ccccc3OC)n2)cc1,-12%,?,10µM*,-5%,2.3µM*,-12%
Cc1cccc(-n2ncc(C(=O)N3CCN(C4CCCCC4)CC3)c2C2CCN(C(=O)OC(C)(C)C)CC2)c1,24%,/,/,/,/,/
CC(C)(C)OC(=O)NCc1ccc(CNC(=O)c2[nH]cnc2C(=O)N[C@@H](Cc2ccccc2)C(=O)OC(C)(C)C)cc1,?,?,?,121%,10µM*,128%
COc1ccc(CCNC(=O)c2c([S-])n(-c3ccc(C)cc3)c3cccc[n+]23)cc1,8%,11µM*,10µM*,-7%,?,54%
Cc1cc(C(=O)NCC(c2ccco2)N2CCCC2)c2ccccc2n1 (centres undefined),2%,0%,10µM*,0%,?,-12%
O=C(CC(c1cccs1)N1Cc2ccccc2C1=O)Nc1ccc(F)c(Cl)c1 (centres undefined),-1%,/,/,/,/,/
